Compound in the assay: Nc1nc2c(ncn2[C@@H]2O[C@H](COP(=O)(O)OP(=O)(O)OP(=O)(O)O)[C@@H](O)[C@H]2O)c(=O)[nH]1 [guanosine triphosphate]
Put plainly: NP40-soluble protein abundance relative to vehicle (solubility fold change) (ratio); higher = more soluble protein in presence of GTP. A digest of the protocol:
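Each value is a fold change relative to the detergent-processed vehicle, calculated per replicate from vsn-normalised intensities. Jurkat crude lysate received eight concentrations (0.1 to 10 mM) for 10 min at room temperature and 3 min at 37 °C, then was solubilised in 0.8% NP40 with benzonase (60 min, 4 °C). The ultracentrifuged supernatant was TMT-labelled and run by LC-MS/MS in three independent experiments.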

± gives the standard deviation of the averaged measurements. Of roughly 5,400 targets only a part is listed; those with the largest changes were picked by preference.

UniProt P27540, sequence (P27540 whole entry): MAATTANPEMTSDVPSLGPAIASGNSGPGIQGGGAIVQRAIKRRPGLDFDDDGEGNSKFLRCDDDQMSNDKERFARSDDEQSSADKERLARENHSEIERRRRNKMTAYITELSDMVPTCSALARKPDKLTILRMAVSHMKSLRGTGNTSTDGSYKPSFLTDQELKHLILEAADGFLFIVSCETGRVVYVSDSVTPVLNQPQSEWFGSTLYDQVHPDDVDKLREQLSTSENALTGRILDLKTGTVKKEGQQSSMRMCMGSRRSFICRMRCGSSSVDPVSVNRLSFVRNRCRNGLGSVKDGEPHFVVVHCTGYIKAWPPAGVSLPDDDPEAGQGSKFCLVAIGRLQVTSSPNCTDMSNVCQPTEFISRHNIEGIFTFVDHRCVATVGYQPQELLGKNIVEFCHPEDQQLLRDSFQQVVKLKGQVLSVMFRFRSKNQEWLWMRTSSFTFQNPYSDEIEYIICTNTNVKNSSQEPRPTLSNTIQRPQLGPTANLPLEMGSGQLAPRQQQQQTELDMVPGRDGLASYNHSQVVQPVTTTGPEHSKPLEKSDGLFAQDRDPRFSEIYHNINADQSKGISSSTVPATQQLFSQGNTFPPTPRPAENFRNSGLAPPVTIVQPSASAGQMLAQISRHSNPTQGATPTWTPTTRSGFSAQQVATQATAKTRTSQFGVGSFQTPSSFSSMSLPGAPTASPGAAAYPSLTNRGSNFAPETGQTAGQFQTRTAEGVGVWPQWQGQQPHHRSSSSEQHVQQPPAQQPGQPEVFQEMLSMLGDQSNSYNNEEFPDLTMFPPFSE
UniProt O60508, sequence (O60508 whole entry, one chain of several): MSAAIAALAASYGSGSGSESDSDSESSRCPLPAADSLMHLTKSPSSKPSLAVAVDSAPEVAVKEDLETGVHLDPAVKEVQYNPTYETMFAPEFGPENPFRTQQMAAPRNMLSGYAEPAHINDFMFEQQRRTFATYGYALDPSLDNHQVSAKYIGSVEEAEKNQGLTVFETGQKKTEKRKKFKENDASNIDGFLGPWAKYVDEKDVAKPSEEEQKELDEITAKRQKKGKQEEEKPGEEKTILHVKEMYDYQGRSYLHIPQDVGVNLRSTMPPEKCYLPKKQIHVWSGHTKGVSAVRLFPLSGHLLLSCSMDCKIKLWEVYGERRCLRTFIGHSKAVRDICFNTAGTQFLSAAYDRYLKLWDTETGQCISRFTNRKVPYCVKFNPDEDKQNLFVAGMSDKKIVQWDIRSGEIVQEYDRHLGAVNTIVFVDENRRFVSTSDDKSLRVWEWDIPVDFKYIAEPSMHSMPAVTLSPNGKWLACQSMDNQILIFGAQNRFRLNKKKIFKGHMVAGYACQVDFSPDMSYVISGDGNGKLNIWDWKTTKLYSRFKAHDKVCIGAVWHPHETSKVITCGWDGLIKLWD
UniProt P51116, sequence (P51116 whole entry): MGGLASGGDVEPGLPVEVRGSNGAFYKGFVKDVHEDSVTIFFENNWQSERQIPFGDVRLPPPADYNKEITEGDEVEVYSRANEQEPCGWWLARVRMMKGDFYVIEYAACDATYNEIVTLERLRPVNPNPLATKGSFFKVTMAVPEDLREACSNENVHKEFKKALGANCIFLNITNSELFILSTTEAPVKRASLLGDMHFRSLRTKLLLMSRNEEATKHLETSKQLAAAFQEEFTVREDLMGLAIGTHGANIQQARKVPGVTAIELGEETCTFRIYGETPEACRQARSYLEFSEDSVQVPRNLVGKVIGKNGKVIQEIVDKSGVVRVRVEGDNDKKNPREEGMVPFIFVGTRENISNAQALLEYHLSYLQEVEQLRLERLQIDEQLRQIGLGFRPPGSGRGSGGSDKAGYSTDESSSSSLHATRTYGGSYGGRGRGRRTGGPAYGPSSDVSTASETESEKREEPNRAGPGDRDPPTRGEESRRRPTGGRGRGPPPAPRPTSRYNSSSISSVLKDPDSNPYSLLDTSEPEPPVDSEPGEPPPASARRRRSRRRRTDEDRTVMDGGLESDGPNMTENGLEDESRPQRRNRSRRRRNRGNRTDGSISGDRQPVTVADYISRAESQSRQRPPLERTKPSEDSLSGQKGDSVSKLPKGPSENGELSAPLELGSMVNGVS
UniProt O96028, sequence (O96028 whole entry): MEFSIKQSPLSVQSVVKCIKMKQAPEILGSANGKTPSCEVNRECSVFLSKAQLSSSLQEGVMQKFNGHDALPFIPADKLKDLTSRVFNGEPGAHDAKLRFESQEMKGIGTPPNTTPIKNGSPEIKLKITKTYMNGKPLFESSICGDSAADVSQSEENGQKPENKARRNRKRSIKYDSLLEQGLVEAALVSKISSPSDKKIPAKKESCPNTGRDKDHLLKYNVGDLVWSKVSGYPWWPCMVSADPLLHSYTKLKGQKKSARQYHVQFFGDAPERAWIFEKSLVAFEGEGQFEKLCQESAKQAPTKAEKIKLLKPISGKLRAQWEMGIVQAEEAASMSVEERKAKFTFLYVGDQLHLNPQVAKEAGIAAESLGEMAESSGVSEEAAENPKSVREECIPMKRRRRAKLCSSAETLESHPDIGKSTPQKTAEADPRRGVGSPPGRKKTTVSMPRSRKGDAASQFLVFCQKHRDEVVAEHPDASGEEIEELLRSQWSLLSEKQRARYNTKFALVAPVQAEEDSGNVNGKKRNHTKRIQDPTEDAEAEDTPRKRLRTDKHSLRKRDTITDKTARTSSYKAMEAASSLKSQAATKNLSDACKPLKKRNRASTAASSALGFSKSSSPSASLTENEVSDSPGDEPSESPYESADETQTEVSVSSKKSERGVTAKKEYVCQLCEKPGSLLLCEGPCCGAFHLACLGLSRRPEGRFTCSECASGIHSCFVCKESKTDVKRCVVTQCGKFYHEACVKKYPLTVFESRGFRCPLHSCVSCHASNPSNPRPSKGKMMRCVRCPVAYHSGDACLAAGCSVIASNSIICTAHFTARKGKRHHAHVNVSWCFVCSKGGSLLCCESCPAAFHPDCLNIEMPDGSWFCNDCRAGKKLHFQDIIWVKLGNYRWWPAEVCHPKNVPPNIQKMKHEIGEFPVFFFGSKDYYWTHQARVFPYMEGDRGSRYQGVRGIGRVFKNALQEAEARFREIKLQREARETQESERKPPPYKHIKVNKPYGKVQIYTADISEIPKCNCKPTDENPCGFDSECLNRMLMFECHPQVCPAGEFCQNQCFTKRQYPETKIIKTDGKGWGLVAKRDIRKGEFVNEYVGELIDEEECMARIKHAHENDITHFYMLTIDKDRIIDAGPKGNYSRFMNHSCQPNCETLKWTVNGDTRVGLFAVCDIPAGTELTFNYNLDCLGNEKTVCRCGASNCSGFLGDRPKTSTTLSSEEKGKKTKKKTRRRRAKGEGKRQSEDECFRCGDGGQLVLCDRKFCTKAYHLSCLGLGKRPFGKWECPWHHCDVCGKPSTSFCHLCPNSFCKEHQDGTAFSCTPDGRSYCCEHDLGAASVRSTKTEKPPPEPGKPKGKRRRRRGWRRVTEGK
UniProt O15260, sequence (O15260 whole entry, one chain of several): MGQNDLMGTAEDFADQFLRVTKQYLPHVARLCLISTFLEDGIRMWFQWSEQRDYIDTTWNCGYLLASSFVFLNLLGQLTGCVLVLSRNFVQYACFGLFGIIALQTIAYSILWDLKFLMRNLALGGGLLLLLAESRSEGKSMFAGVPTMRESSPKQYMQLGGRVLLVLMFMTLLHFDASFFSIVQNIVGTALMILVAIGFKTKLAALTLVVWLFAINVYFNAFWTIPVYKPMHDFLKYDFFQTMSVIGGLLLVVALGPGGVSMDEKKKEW
UniProt O60870, sequence (O60870 whole entry): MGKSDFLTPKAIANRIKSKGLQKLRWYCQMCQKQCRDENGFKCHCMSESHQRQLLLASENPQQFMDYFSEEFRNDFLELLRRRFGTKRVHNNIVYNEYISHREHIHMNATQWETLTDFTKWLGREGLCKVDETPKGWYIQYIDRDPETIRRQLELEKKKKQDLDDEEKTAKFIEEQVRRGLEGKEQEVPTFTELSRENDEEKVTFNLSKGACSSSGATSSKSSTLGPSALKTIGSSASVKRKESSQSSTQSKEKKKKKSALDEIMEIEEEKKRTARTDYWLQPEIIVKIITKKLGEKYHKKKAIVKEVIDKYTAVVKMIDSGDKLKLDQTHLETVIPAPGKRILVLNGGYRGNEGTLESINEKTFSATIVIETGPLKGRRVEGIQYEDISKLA
UniProt P27824, sequence (P27824 whole entry): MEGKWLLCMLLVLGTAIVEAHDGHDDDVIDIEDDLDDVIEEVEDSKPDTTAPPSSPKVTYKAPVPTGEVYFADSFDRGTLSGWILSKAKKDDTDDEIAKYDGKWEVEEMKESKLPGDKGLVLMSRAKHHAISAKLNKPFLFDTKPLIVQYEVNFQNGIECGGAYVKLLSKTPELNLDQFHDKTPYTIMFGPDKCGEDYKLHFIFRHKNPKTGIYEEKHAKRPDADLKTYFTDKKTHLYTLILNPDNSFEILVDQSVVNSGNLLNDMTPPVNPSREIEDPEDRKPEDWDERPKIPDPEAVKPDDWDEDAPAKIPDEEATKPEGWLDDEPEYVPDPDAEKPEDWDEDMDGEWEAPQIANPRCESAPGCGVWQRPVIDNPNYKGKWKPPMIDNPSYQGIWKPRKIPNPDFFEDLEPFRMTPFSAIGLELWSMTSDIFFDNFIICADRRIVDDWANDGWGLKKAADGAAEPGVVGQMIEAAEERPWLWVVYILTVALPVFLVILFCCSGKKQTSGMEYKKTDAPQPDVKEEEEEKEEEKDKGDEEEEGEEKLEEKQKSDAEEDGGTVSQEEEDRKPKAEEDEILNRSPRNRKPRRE
UniProt O43760, sequence (O43760 whole entry): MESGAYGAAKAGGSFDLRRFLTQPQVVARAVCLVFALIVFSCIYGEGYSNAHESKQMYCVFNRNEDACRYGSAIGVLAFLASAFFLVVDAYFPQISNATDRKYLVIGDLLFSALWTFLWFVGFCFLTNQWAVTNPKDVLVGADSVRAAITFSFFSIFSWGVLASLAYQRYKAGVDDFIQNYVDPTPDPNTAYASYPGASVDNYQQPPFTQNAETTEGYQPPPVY

On to UniProt O15042|O15042-2|E7ET15, for which the NP40-soluble protein abundance (concentration: 0.1mM) stood at 1 ± 0.011; the NP40-soluble protein abundance (concentration: 0.5mM) is 1.08 ± 0.013; the NP40-soluble protein abundance (concentration: 1mM) was 1.15 ± 0.05; the NP40-soluble protein abundance (concentration: 2mM) is 1.18 ± 0.094; the NP40-soluble protein abundance (concentration: 4mM) came to 1.24 ± 0.13; the NP40-soluble protein abundance (concentration: 6mM) came to 1.32 ± 0.14. For the same target, the NP40-soluble protein abundance was found to be 1.4 ± 0.22 (concentration: 8mM) and 1.37 ± 0.23 (concentration: 10mM).

Regarding DLAT (UniProt P10515), the NP40-soluble protein abundance was determined as 1.11 ± 0.22 (concentration: 0.1mM); 1.28 ± 0.39 (concentration: 0.5mM); 1.47 ± 0.56 (concentration: 1mM); 1.85 ± 0.82 (concentration: 2mM); 2.12 ± 1.1 (concentration: 4mM); 2.06 ± 1.1 (concentration: 6mM). Besides, the NP40-soluble protein abundance by setting is: (concentration: 8mM) 1.98 ± 0.98; (concentration: 10mM) 1.91 ± 0.99.

Turning to UniProt P27824|P27824-2, the NP40-soluble protein abundance (concentration: 0.1mM) turned out to be 0.965 ± 0.034; the NP40-soluble protein abundance (concentration: 0.5mM) was 1 ± 0.013; the NP40-soluble protein abundance (concentration: 1mM) is 0.95 ± 0.04; the NP40-soluble protein abundance (concentration: 2mM) came to 0.928 ± 0.048; the NP40-soluble protein abundance (concentration: 4mM) is 0.883 ± 0.061; the NP40-soluble protein abundance (concentration: 6mM) turned out to be 0.922 ± 0.06. In addition, the NP40-soluble protein abundance (concentration: 8mM) was determined as 0.906 ± 0.035 and the NP40-soluble protein abundance (concentration: 10mM) was found to be 0.896 ± 0.051.

As for RPL21 (UniProt P46778), the NP40-soluble protein abundance (concentration: 0.1mM) was 0.981 ± 0.092; the NP40-soluble protein abundance (concentration: 0.5mM) was 1 ± 0.082; the NP40-soluble protein abundance (concentration: 1mM) was 1.05 ± 0.12; the NP40-soluble protein abundance (concentration: 2mM) came to 1.01 ± 0.14; the NP40-soluble protein abundance (concentration: 4mM) worked out at 0.914 ± 0.2; the NP40-soluble protein abundance (concentration: 6mM) amounted to 0.856 ± 0.19. The NP40-soluble protein abundance runs as follows: (concentration: 8mM) 0.72 ± 0.22; (concentration: 10mM) 0.971 ± 0.23.

MCM2 (UniProt P49736): the NP40-soluble protein abundance (concentration: 0.1mM) came out at 1.01 ± 0.052; the NP40-soluble protein abundance (concentration: 0.5mM) turned out to be 1.07 ± 0.071; the NP40-soluble protein abundance (concentration: 1mM) came to 0.975 ± 0.074; the NP40-soluble protein abundance (concentration: 2mM) was 0.985 ± 0.099; the NP40-soluble protein abundance (concentration: 4mM) turned out to be 0.974 ± 0.1; the NP40-soluble protein abundance (concentration: 6mM) amounted to 0.983 ± 0.1. Moreover, the NP40-soluble protein abundance reads like this: (concentration: 8mM) 0.944 ± 0.083; (concentration: 10mM) 0.929 ± 0.074.

With H2AFX (UniProt P16104), the NP40-soluble protein abundance (concentration: 0.1mM) was 0.94 ± 0.014; the NP40-soluble protein abundance (concentration: 0.5mM) came to 0.955 ± 0.036; the NP40-soluble protein abundance (concentration: 1mM) came out at 1.07 ± 0.068; the NP40-soluble protein abundance (concentration: 2mM) is 1.13 ± 0.075; the NP40-soluble protein abundance (concentration: 4mM) amounted to 1.2 ± 0.088; the NP40-soluble protein abundance (concentration: 6mM) is 1.48 ± 0.16. Also, the NP40-soluble protein abundance was 1.44 ± 0.13 (concentration: 8mM) and 2.26 ± 0.46 (concentration: 10mM).

Take UniProt P17812: the NP40-soluble protein abundance reads like this: (concentration: 0.1mM) 1.04 ± 0.085; (concentration: 0.5mM) 1.03 ± 0.089; (concentration: 1mM) 0.924 ± 0.05; (concentration: 2mM) 0.916 ± 0.096; (concentration: 4mM) 0.904 ± 0.077; (concentration: 6mM) 0.883 ± 0.076. Moreover, the NP40-soluble protein abundance is, setting by setting: (concentration: 8mM) 0.864 ± 0.041; (concentration: 10mM) 0.819 ± 0.086.

Regarding KIN (UniProt O60870), the NP40-soluble protein abundance was determined as 0.9988 ± 0.0042 (concentration: 0.1mM); 0.993 ± 0.013 (concentration: 0.5mM); 0.9497 ± 0.0058 (concentration: 1mM); 0.929 ± 0.029 (concentration: 2mM); 0.916 ± 0.021 (concentration: 4mM); 0.908 ± 0.024 (concentration: 6mM). For the same target, the NP40-soluble protein abundance turned out to be 0.9015 ± 0.007 (concentration: 8mM) and 0.885 ± 0.053 (concentration: 10mM).

Regarding UniProt O96028|O96028-3|O96028-5, the NP40-soluble protein abundance reads like this: (concentration: 0.1mM) 1.04 ± 0.032; (concentration: 0.5mM) 1.06 ± 0.049; (concentration: 1mM) 1.19 ± 0.027; (concentration: 2mM) 1.26 ± 0.027; (concentration: 4mM) 1.44 ± 0.053; (concentration: 6mM) 1.49 ± 0.047. Besides, the NP40-soluble protein abundance runs as follows: (concentration: 8mM) 1.59 ± 0.067; (concentration: 10mM) 1.69 ± 0.062.

Take FXR2 (UniProt P51116): the NP40-soluble protein abundance (concentration: 0.1mM) is 1.08 ± 0.054; the NP40-soluble protein abundance (concentration: 0.5mM) was determined as 1.13 ± 0.081; the NP40-soluble protein abundance (concentration: 1mM) came out at 1.27 ± 0.064; the NP40-soluble protein abundance (concentration: 2mM) turned out to be 1.51 ± 0.14; the NP40-soluble protein abundance (concentration: 4mM) was 1.8 ± 0.22; the NP40-soluble protein abundance (concentration: 6mM) was determined as 1.97 ± 0.25. Moreover, the NP40-soluble protein abundance is, setting by setting: (concentration: 8mM) 2.13 ± 0.29; (concentration: 10mM) 2.23 ± 0.35.

Regarding UniProt O15260|O15260-2|Q5T8U5, the NP40-soluble protein abundance (concentration: 0.1mM) was 1.13 ± 0.021; the NP40-soluble protein abundance (concentration: 0.5mM) came to 1.03 ± 0.05; the NP40-soluble protein abundance (concentration: 1mM) turned out to be 1.05 ± 0.022; the NP40-soluble protein abundance (concentration: 2mM) was 1.01 ± 0.07; the NP40-soluble protein abundance (concentration: 4mM) came out at 1.04 ± 0.074; the NP40-soluble protein abundance (concentration: 6mM) is 0.956 ± 0.055. Further, the NP40-soluble protein abundance by setting is: (concentration: 8mM) 1.03 ± 0.044; (concentration: 10mM) 0.953 ± 0.03.

For the target UniProt O43760|O43760-2, the NP40-soluble protein abundance was determined as 0.957 ± 0.086 (concentration: 0.1mM); 0.909 ± 0.12 (concentration: 0.5mM); 0.911 ± 0.076 (concentration: 1mM); 0.915 ± 0.083 (concentration: 2mM); 0.908 ± 0.088 (concentration: 4mM); 0.852 ± 0.11 (concentration: 6mM). Moreover, the NP40-soluble protein abundance turned out to be 0.843 ± 0.15 (concentration: 8mM) and 0.884 ± 0.091 (concentration: 10mM).

For the target UniProt O60508|Q5SRN1, the NP40-soluble protein abundance reads like this: (concentration: 0.1mM) 1.07 ± 0.031; (concentration: 0.5mM) 1.1 ± 0.017; (concentration: 1mM) 1.09 ± 0.022; (concentration: 2mM) 1.072 ± 0.0076; (concentration: 4mM) 1.05 ± 0.034; (concentration: 6mM) 1.07 ± 0.053. For the same target, the NP40-soluble protein abundance came out at 1.11 ± 0.013 (concentration: 8mM) and 1.08 ± 0.042 (concentration: 10mM).

For the target UniProt P27540|P27540-2|P27540-4, the NP40-soluble protein abundance (concentration: 0.1mM) was 0.978 ± 0.071; the NP40-soluble protein abundance (concentration: 0.5mM) turned out to be 0.957 ± 0.12; the NP40-soluble protein abundance (concentration: 1mM) stood at 0.957 ± 0.027; the NP40-soluble protein abundance (concentration: 2mM) was 0.982 ± 0.11; the NP40-soluble protein abundance (concentration: 4mM) amounted to 1.02 ± 0.023; the NP40-soluble protein abundance (concentration: 6mM) worked out at 0.961 ± 0.055. For the same target, the NP40-soluble protein abundance was found to be 0.961 ± 0.059 (concentration: 8mM) and 0.927 ± 0.027 (concentration: 10mM).

(Values after the supplement of paper PMC6411743.)
